PubChem BioAssay (EPA / NIEHS)
Inconclusive results are not listed. The source made the active and inactive calls. The calls were made as follows, unless noted: active = hit-call score of the fitted dose curve at least 0.9, where 1 is the maximum; inactive = score below 0.9.

Assays:
[1] = CCTE_Mundy_HCI_Cortical_Synap_Neur_Matur_NeuriteSpotCountPerNeuriteLength: CCTE's Synaptogenesis and Neurite Maturation Assay in rat cortical cells for Neurite Spot Count per Neurite Length, Mundy Lab (AID 2284210)
In short: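 Neurite-associated synapse density (synaptophysin puncta per unit neurite length) is measured by fluorescence high-content imaging in rat cortical cultures treated from DIV 7 and fixed at DIV 12, with DMSO as negative control.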

[2] = CCTE_Mundy_HCI_Cortical_Synap_Neur_Matur_BPCount: CCTE's Synaptogenesis and Neurite Maturation Assay in rat cortical cells for Branch Point Count, Mundy Lab (AID 2284211)
In short: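 HCI read-out of branch points from MAP2/synaptophysin/Hoechst immunofluorescence; rat cortical cultures, AraC DIV 5, dosing DIV 7, fixed DIV 12; fit in positive direction vs DMSO baseline.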

[3] = CCTE_Mundy_HCI_Cortical_NOG_NeuriteCount: CCTE's Neurite Outgrowth Assay in rat cortical cells for Neurite Count, Mundy Lab (AID 2284212);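 also: cells fixed about two days after chemical exposure began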
In short: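 Rat cortical primary cells; compound added 2 h post-plating, 1/10 dilution of working solution. Anti-betaIII-tubulin/AF488 ICC; ArrayScan neurite count vs DMSO.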

[4] = CCTE_Mundy_HCI_Cortical_NOG_NeuriteLength: CCTE's Neurite Outgrowth Assay in rat cortical cells for Neurite Length, Mundy Lab (AID 2284213)
In short: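 First, rat primary cortical cells were plated and, 2 h later, given test chemical as a 1/10 dilution. Finally, βIII-tubulin immunostaining enabled automated imaging of neurite length.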

[5] = CCTE_Mundy_HCI_Cortical_Synap_Neur_Matur_NeuriteSpotCountPerNeuron: CCTE's Synaptogenesis and Neurite Maturation Assay in rat cortical cells for Neurite Spot Count per Neuron Count, Mundy Lab (AID 2284215)
In short: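 Developing rat cortical neurons, with glia suppressed by AraC, are exposed to chemicals from DIV 7 to DIV 12. Automated fluorescence imaging of MAP2-labelled neurites and synaptophysin puncta yields a count per neuron, normalised against DMSO wells.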

[6] = CCTE_Mundy_HCI_Cortical_Synap_Neur_Matur_SynapseCount: CCTE's Synaptogenesis and Neurite Maturation Assay in rat cortical cells for Synapse Count, Mundy Lab (AID 2284218)
In short: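 High-content imaging of synaptophysin puncta per MAP2-positive neuron (Hoechst nuclei) in rat cortical cells exposed DIV 7–12 after glial arrest with AraC at DIV 5; decrease relative to DMSO scored.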

[7] = CCTE_Mundy_HCI_hN2_NOG_NeuriteCount: CCTE's Neurite Outgrowth Assay in human hN2 cells for Neurite Count, Mundy Lab (AID 2284219; active = hit-call score of the fitted dose curve at least 0.9, where 1 is the maximum)
In short: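 In this morphology assay, hNP1-derived neurons received test chemical 2 h post-plating and were fixed two days later in warm paraformaldehyde/sucrose containing Hoechst 33342. Neurites, labelled by rabbit anti-βIII-tubulin (1:800) and Alexa Fluor-488 (1:500), were counted automatically.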

[8] = CCTE_Mundy_HCI_hN2_NOG_NeuriteLength: CCTE's Neurite Outgrowth Assay in human hN2 cells for Neurite Length, Mundy Lab (AID 2284220; active = hit-call score of the fitted dose curve at least 0.9, where 1 is the maximum)
In short: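 Using βIII-tubulin immunofluorescence and Hoechst nuclear counterstain, this component quantifies neurite length in hNP1-derived neurons.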

[9] = CCTE_Mundy_HCI_hN2_NOG_NeuronCount: CCTE's Neurite Outgrowth Assay in human hN2 cells for Neuron Count, Mundy Lab (AID 2284221; active = hit-call score of the fitted dose curve at least 0.9, where 1 is the maximum)
In short: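 Read-out is the number of betaIII-tubulin-positive neurons imaged by automated high-content analysis, with DMSO as negative control.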

[10] = CCTE_Mundy_HCI_Cortical_Synap_Neur_Matur_NeuriteCount: CCTE's Synaptogenesis and Neurite Maturation Assay in rat cortical cells for Neurite Count, Mundy Lab (AID 2284222);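 also: exposure from day 7 to day 12 in vitro with readout at day 12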
In short: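 Rat primary cortical cells; AraC added at DIV 5, chemicals dosed with media change at DIV 7 through DIV 12. MAP2/synaptophysin/Hoechst immunostaining, high-content imaging of neurite number; fitted relative to DMSO.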

[11] = CCTE_Mundy_HCI_Cortical_Synap_Neur_Matur_CellBodySpotCount: CCTE's Synaptogenesis and Neurite Maturation Assay in rat cortical cells for Cell Body Spot Count, Mundy Lab (AID 2284223)
In short: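 Chemicals were applied to AraC-treated rat primary cortical cells at DIV 7 and measured at DIV 12. Fixed cells were labelled for MAP2, synaptophysin and nuclei, and high-content imaging gave cell body synaptophysin spot counts per neuron relative to DMSO.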

[12] = CCTE_Mundy_HCI_Cortical_NOG_BPCount: CCTE's Neurite Outgrowth Assay in rat cortical cells for Branch Point Count, Mundy Lab (AID 2284237)
In short: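 Measured 50.33 h after dosing, this morphology endpoint uses rat primary cortical cultures labelled for betaIII-tubulin. Branch points are quantified by high-content imaging, with DMSO as negative control and baseline.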

[13] = CCTE_Mundy_HCI_hNP1_Casp3_7: CCTE's Caspase-Glo 3/7 Assay in human neuroprogenitor cells for Apoptosis, Mundy Lab (AID 2284240)
In short: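 Neuroepithelial-lineage stem cells from WA09 embryonic cells were treated with chemicals after 40–44 h of culture. Twenty-four hours later, caspase-3/7 activation was detected luminescently after a 30 min room-temperature reagent step, with DMSO as baseline.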

[14] = CCTE_Mundy_HCI_hNP1_CellTiter: CCTE's Cell Titer-Glo 2 Assay in human neuroprogenitor cells for Viability, Mundy Lab (AID 2284241; active = hit-call score of the fitted dose curve at least 0.9, where 1 is the maximum)
In short: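 Measures ATP content in human neural progenitors derived from WA09 embryonic cells. Read-out at 26.5 hours after dosing, with DMSO serving as the negative control and baseline.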

[15] = CCTE_Mundy_HCI_Cortical_Synap_Neur_Matur_NeuronCount: CCTE's Synaptogenesis and Neurite Maturation Assay in rat cortical cells for Neuron Count, Mundy Lab (AID 2284242; active = hit-call score of the fitted dose curve at least 0.9, where 1 is the maximum)
In short: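 Neuron counts come from automated high-content imaging of Hoechst nuclei and MAP2/synaptophysin immunostaining at DIV 12, with loss of signal judged against DMSO. Cultures of rat cortical cells had glial growth arrested by AraC at DIV 5; chemical exposure began DIV 7.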

[16] = IUF_NPC2c_oligodendrocyte_migration_120hr: Leibniz Research Institute for Environmental Medicine (IUF) 120-hour Neural Progenitor Cell Migration Assay for Oligodendrocyte Migration (NPC2c) (AID 2284297);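 also: O4-positive oligodendrocyte migration distance divided by radial glia migration distance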
In short: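 Using fetal brain neural progenitor spheres differentiating in N2 medium at 37C, compounds were present for 120 h. Oligodendrocyte migration distance, normalized to radial glia migration, was measured from imaged O4 staining.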

[17] = IUF_NPC2a_radial_glia_migration_120hr: Leibniz Research Institute for Environmental Medicine (IUF) 120-hour Neural Progenitor Cell Migration Assay for Radial Glia Migration (NPC2a) (AID 2284298)
In short: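 Exposure of 0.3 mm primary hNPC spheres runs day 0 to 120 h with a half-volume medium change at day 3. Fixed cells get Hoechst staining; high-content analysis of nuclear positions yields radial glia migration distance per well, compared against DMSO controls.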

[18] = IUF_NPC2a_radial_glia_migration_72hr: Leibniz Research Institute for Environmental Medicine (IUF) 72-hour Neural Progenitor Cell Migration Assay for Radial Glia Migration (NPC2a) (AID 2284299)
In short: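 Radial glia migration (µm, sphere core edge to migration front, four directions averaged) from brightfield images at 72 h; hNPC spheres differentiating on PDL/laminin in N2 medium, compound exposure at 7 concentrations from plating.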

[19] = IUF_NPC2b_neuronal_migration_120hr: Leibniz Research Institute for Environmental Medicine (IUF) 120-hour Neural Progenitor Cell Migration Assay for Neuron Migration (NPC2b) (AID 2284300)
In short: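 Fetal human NPC spheres migrate on PDL/laminin during 120 h compound treatment; neuronal migration distance, glia-normalized, scored versus DMSO control.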

[20] = IUF_NPC3_neuronal_differentiation_120hr: Leibniz Research Institute for Environmental Medicine (IUF) 120-hour Neuronal Differentiation Assay (NPC3) (AID 2284301)
In short: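 Neuronal differentiation of primary human neural progenitors measured by high-content imaging: percent TUBB3+ of Hoechst+ nuclei within migrated area at 120 h, seven-point serial dilution plus solvent control, gain or loss relative to DMSO.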

[21] = IUF_NPC4_neurite_length_120hr: Leibniz Research Institute for Environmental Medicine (IUF) 120-hour Neuronal Morphology Assay for Neurite Length (NPC4) (AID 2284302)
In short: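 Neurons from differentiating human fetal neural progenitor spheres are scored for average neurite length after five days of compound exposure. Fitting uses DMSO as negative control.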

[22] = IUF_NPC5_oligodendrocyte_differentiation_120hr: Leibniz Research Institute for Environmental Medicine (IUF) 120-hour Oligodendrocyte Differentiation Assay (NPC5) (AID 2284304; active = hit-call score of the fitted dose curve at least 0.9, where 1 is the maximum;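 also: primary human fetal neural progenitor spheres plated to migrate and differentiate; share of O4-positive cells among Hoechst nuclei found by CNN image analysis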)
In short: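 After plating on poly-D-lysine/laminin, fetal-derived hNPC spheres differentiated for 120 h at 37C in compound-containing N2 medium, refreshed by half on day 3. O4 immunostaining over Hoechst nuclei in the migration zone gave oligodendrocyte percentage relative to DMSO.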

[23] = IUF_NPC2-5_cytotoxicity_72hr: Cytotoxicity Assessment at 72 hours in the Leibniz Research Institute for Environmental Medicine (IUF) Neural Progenitor Cell Migration and Differentiation Assay for Cytotoxicity (NPC2-5) (AID 2284306; active = hit-call score of the fitted dose curve at least 0.9, where 1 is the maximum;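 also: LDH release into supernatant measured by resorufin fluorescence marking membrane damage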)
In short: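 Primary human neural progenitor spheres migrate and differentiate on laminin. Compound is present from the start of differentiation, with DMSO kept at or below 0.1%. At 72 h, supernatant LDH is quantified fluorometrically, with values fitted in the positive direction.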

[24] = IUF_NPC2-5_cytotoxicity_120hr: Cytotoxicity Assessment at 120 hours in the Leibniz Research Institute for Environmental Medicine (IUF) Neural Progenitor Cell Migration and Differentiation Assay (NPC2-5) (AID 2284307; active = hit-call score of the fitted dose curve at least 0.9, where 1 is the maximum)
In short: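 Membrane-integrity loss is quantified by LDH in supernatant after five days of exposure of migrating, differentiating human fetal NPC spheres; seven serially diluted concentrations are tested with DMSO kept at or below 0.1%.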

[25] = IUF_NPC2-5_cell_number_120hr: Cell Number Assessment at 120 hours in the Leibniz Research Institute for Environmental Medicine (IUF) Neural Progenitor Cell Migration and Differentiation Assay (NPC2-5) (AID 2284308);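 also: count of Hoechst-stained nuclei in migration zone around plated human neural progenitor spheres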
In short: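 Seven-point serial dilutions plus solvent control were applied to plated 0.3 mm hNPC spheres at differentiation start, with medium half-replaced at day 3. Nuclei positive for Hoechst in the migration zone were enumerated at 120 h.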

[26] = IUF_NPC2-5_viability_120hr: Viability Assessment at 120 hours in the Leibniz Research Institute for Environmental Medicine (IUF) Neural Progenitor Cell Migration and Differentiation Assay (NPC2-5) (AID 2284312)
In short: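 Human fetal (GW 16-19) neural progenitor spheres of 0.3 mm were plated on poly-D-lysine/laminin in N2 differentiation medium and exposed from day 0 for 120 h, with half-medium refresh at day 3. Viability was read as alamar blue resazurin-to-resorufin fluorescence against DMSO.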

[27] = IUF_NPC1_cytotoxicity_72hr: Cytotoxicity Assessment at 72 hours in the Leibniz Research Institute for Environmental Medicine (IUF) Neural Progenitor Cell Proliferation Assay (NPC1) (AID 2284332; active = hit-call score of the fitted dose curve at least 0.9, where 1 is the maximum;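 also: rising LDH signal means more cytotoxicity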)
In short: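 Cytotoxicity by LDH membrane-integrity assay on medium supernatants, fluorescence via resazurin reduction, after 3-day single exposure of primary hNPC spheres at 37C, pH 7.2-7.6 with growth factors. Fitted upward against baseline.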

Measured: outcome

C[C@H](CS)C(=O)N1CCC[C@H]1C(=O)O
inactive: all assays above
